Screening data (PubChem)
NPR1 antag = antagonists of human natriuretic peptide receptor Npr1. Potency, µM (series often up to 46.3 µM), inactives show at the top dose activity change, negative = inhibition, hits mostly inhibitors. AID 1347048. HEK293 hNpr1 GloSensor cGMP, ANP-stimulated luminescence. 76,000 compounds, 1.6% hits. P16066; calls by dose curve; also: nearly all actives have a fitted effect of over 60% in size
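Compound pre-incubated 30 min at room temperature on GloSensor-loaded HEK293 cells stably carrying hNpr1 and the pGS-40F cGMP biosensor. Stimulation uses hNppA at 0.1 nM final; luminescence is taken at baseline and 20 min post-agonist.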
FLuc inh = blocks purified firefly luciferase enzyme activity | P08659 | purified P. pyralis luciferase, luminescence, biochemical | Potency, µM (titrated, usually from 115 µM), most hits filed as inhibitors | 76,000 compounds, 2.5% hits | AID 1347043; also: nearly all actives have a fitted effect of over 65% in size
Target sequence (P08659 whole entry, looked up): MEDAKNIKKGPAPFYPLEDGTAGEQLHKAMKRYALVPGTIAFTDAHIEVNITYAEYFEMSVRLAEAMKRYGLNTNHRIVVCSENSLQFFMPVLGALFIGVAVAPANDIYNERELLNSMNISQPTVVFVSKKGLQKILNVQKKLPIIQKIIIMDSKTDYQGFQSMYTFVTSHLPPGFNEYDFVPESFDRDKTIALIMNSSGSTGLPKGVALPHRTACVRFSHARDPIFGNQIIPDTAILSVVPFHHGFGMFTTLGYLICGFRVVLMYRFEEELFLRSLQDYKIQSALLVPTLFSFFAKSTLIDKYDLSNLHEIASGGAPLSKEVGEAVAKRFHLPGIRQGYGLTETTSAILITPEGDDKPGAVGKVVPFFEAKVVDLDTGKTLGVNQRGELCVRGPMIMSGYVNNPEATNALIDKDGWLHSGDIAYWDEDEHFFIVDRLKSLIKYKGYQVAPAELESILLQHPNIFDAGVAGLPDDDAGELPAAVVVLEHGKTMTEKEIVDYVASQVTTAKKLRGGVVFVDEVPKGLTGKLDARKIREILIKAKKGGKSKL
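Purified P. pyralis luciferase (10nM final) in 50mM Tris acetate pH 7.5, 10mM Mg acetate, 0.01% Tween-20, 0.05% BSA with 10uM D-luciferin and 10uM ATP. Compounds titrated qHTS. Luminescence imaged on CCD.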
3T3 cytotox = kills NIH 3T3 cells; NIH 3T3 viability, CellTiter-Glo ATP luminescence, 48-72 h; Potency, µM (doses to about 96.7 µM), inactives show top-dose activity change, negative = cytotoxicity, actives largely listed as inhibitors; 94,000 compounds, 4.3% hits; also: nearly all actives have a fitted effect of over 55% in size
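Cytotoxicity is measured as loss of cellular ATP: NIH 3T3 cells (400/well) are exposed to compound for 48 or 72 hr at 37 °C, then CellTiter-Glo luminescence is imaged after 10 min at room temperature.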
HEK293 tox = kills HEK 293 cells; HEK 293 viability, ATP luminescence (CellTiter-Glo), 48-72 h; Potency, µM (doses to about 115 µM), for inactives: at the top dose activity change, negative = cytotoxicity, actives largely listed as inhibitors; 94,000 compounds, 6.6% hits; also: nearly all actives have a fitted effect of over 60% in size
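Cytotoxicity was scored by loss of ATP-coupled luminescence (CellTiter-Glo) in HEK 293 cells. Compound treatment ran 48 or 72 hr at 37 degree Celsius, 5% CO2, 95% humidity.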
* hit, by the source's call; i = inactive; ? = inconclusive; . = no result given; [ ] = remark or other dose. In the library only some 11% were active in any assay of this set; here they are far more common. Unless noted, calls follow the shape of the dose curve; as a rule, active = well fitted curve in the direction sought with a large enough effect; inconclusive = small, poorly fitted or top-dose-only effect, or another doubt; inactive = no such curve, though single readings can be large; an effect the other way counts as inactive or inconclusive. % is scaled to controls: 0 for no effect and ±100 for the full control effect; potency is read from the fitted curve at half-maximal effect.

SMILES	NPR1 antag	FLuc inh	3T3 cytotox	HEK293 tox
O=C(Nc1cc(F)ccc1Cl)c1cc2n(n1)CC(c1ccc(Br)cc1)OC2 (centres undefined)	-23.7%	?	-12.3%	?
Cc1nc(N2CCC(C(=O)NCc3ccc4c(c3)OCO4)CC2)cc(C(F)(F)F)n1	?	89.1µM*	?	?
O=C(Nc1ccc(Cl)cc1Cl)c1ccc2ccnn2c1	-4.8%[70.6 µM]	2.82µM*	-20.7%[138 µM]	?
CN1CCN(C(=O)c2cc(-c3ccccc3C(F)(F)F)nc3c2cnn3C)CC1	.	.	-16.0%	2.5%
Cc1ccc(S(=O)(=O)N[C@H]2CC(C)(C)[C@@H]3C[C@@](C)(O)CC[C@]23CCC(=O)NCCc2c[nH]c3ccccc23)cc1	3.8%	i	79.4µM*	?
C[C@H](O)c1onc(-c2ccc(F)cc2)c1C(=O)NC(C)(C)C	-0.4%[70.6 µM]	i	i	4.7%[172 µM]
O=C(c1ccc(F)cc1)N1CCN(C(=O)c2nnn3c2COC(c2ccc(Cl)cc2)C3)CC1 (centres undefined)	-25.5%	i	?	39.8µM*
NCCCC(=O)N1Cc2ccccc2CC2(CCCN(CC3CCOCC3)C2)C1 (centres undefined)	.	.	?	-21.7%
O=[S+]([O-])(NC1CCN(c2nccc(Nc3ccccc3F)n2)CC1)c1cccs1	.	.	44.7µM*	44.7µM*
CCN1c2cc(C(=O)Nc3cccc(C(C)C)c3)ccc2C(=O)N2CCCCCC21 (centres undefined)	-6.4%	i	31.6µM*	28.2µM*
COc1ccc(Cn2c(=O)c(C(=O)NC3CC3)nc3cccnc32)cc1	.	.	-13.1%	i
Cc1cc2c(-c3ccc(S(C)(=O)=O)cc3)nc(-c3c(C)noc3C)cc2[nH]1	?	i	?	?
COCCCn1c(=O)c(C(=O)N2CCN(C(=O)c3ccccc3C)CC2)nc2cccnc21	.	.	-14.1%	-1.2%
Cc1ccc(NC(=O)Cn2c(N(C)Cc3ccccc3)nc(C)cc2=O)c(Cl)c1	?	i	?	?
COCc1cccc(-c2n[nH]c3c2CC(=O)N(CC2CCOCC2)C3)c1	6.2%[70.6 µM]	i	?	-25.8%[172 µM]
Cc1noc(-c2ccccc2Cl)c1C(=O)NCCC(c1ccccc1)c1ccccc1	-4.9%	i	28.2µM*	25.1µM*
Cc1ccc(Nc2ccnc(N3CCC(NC(=O)c4ccccc4F)CC3)n2)cc1	.	.	?	50.1µM*
Cc1cc(C(=O)N2CCC(CC(=O)N(C)Cc3ccccc3)C2)n(C)n1 (centres undefined)	.	.	-7.8%	-10.6%
COc1ccc(Cn2c(=O)c(C(=O)NCC(F)F)nc3cccnc32)cc1	.	.	-4.3%	i
CCCS(=O)(=O)N1CCC2(CC1)C(=O)N(c1cccc(F)c1)C2c1ccccc1 (centres undefined)	.	.	-26.5%	25.1µM*
O=C(Nc1ccc(Cl)cc1)N1CCN(c2ccc3nnc(C4CC4)n3n2)CC1	.	.	22.4µM*	35.5µM*
COc1ccc2c(c1)CN(Cc1ccccc1)C(=O)CCN2CC(O)Cc1ccccc1 (centres undefined)	.	.	?	79.4µM*
COc1ccccc1C(=O)N1CCC(N2C(=O)c3c(c(C)nn3-c3ccccc3)C2C2CC2)C1 (centres undefined)	.	.	?	39.8µM*
Cc1cccc(NC(=O)N2CCC(c3cc(-c4cccc(C)c4)n[nH]3)CC2)c1	-14.8%	i	?	?
Cn1cccc1C(=O)N1CCC(N2C(=O)C3(CCCC3)C2c2ccccc2)CC1 (centres undefined)	-1.7%	i	-29.7%	44.7µM*
SMILES	NPR1 antag	FLuc inh	3T3 cytotox	HEK293 tox
CCOC(=O)c1ccccc1NC(=O)Cn1c(N2CCc3ccccc3C2)nc(C)cc1=O	3.2%	i	-26.9%	-22.2%
O=C(C[C@@H]1CCNC[C@@H]1Cc1cc(COc2ccccc2)on1)Nc1ccccc1	-9.2%[70.6 µM]	i	31.6µM*	39.8µM*
CC(C)c1cccc(NC(=O)CN2C(=O)C(c3ccccc3)=NC23CCCC3)c1	?	i	?	35.5µM*
COc1ccc(OCc2nc(C3CN(C(=O)Cc4c[nH]c5ccccc45)C3)no2)cc1	?	i	?	44.7µM*
CCc1cccc2c(C(CC(=O)N3CCCCC3)c3cccc(C)c3)c[nH]c12 (centres undefined)	-6.2%	i	-29.5%	?
CCN1c2cc(C(=O)Nc3ccccc3C(=O)OC)ccc2C(=O)N2CCCCCC21 (centres undefined)	-2.2%	i	20µM*	?
CC(C)(C)CN1CCOC[C@H]1c1ncc(-c2ccccc2)[nH]1	-12.2%[70.6 µM]	i	?	79.4µM*
O=C1NC2(CCN(C(=O)c3ccc(F)cc3)C2)OCc2ccccc21 (centres undefined)	1.8%	i	-7.3%	-6.3%
Cn1cc(-c2cnc3[nH]cc(CC(=O)Nc4cccnc4)c3c2)cn1	0.6%[70.6 µM]	i	?	-20.9%[172 µM]
Cc1cccc(C2c3cc(OCc4nc(C(=O)NCC5CC5)co4)ccc3CCN2C(=O)C2CC2)c1 (centres undefined)	?	i	?	?
COCCn1c(=O)c2c(n1Cc1ccccc1)CN(C(=O)CCc1ccccn1)CC2	1.0%[70.6 µM]	i	?	-8.1%[172 µM]
CCNC(=O)NC[C@@H]1C=C(C)[C@H](Cc2nnc(-c3ccccc3F)o2)C[C@H]1C(C)C	-27.5%[70.6 µM]	i	?	?
CNC(=O)c1cc(C)nc2onc(C3CCCN(C(=O)c4ccccc4OC)C3)c12 (centres undefined)	.	.	-19.2%	-0.5%
Cn1ccc(C(=O)N2CCC3(CC2)OC(=O)N(Cc2ccccc2)C3(C)c2ccccc2)n1 (centres undefined)	-1.9%	i	35.5µM*	-1.0%
COCCNC(=O)c1coc(COc2ccc3c(c2)C(c2cccc(F)c2)N(C(=O)C2CC2)CC3)n1 (centres undefined)	-9.2%	i	?	?
CCc1nc2c(c(-c3ccc(Cl)cc3)n1)CN([S+](C)(=O)[O-])CC2	4.1%[70.6 µM]	i	44.7µM*	i
Cn1cc(CN2C[C@@H]3C[C@H]2C(=O)N(CC2CC2)c2ccccc2O3)c2ccccc21	-9.3%[70.6 µM]	i	100µM*	?
Cc1nc2c(c(-c3ccc(O)cc3)n1)CN(Cc1ccc(C(F)(F)F)cc1)CCC2	?	i	?	31.6µM*
COc1ccc(NC(=O)C2CCN(c3cc(C(F)(F)F)ncn3)CC2)cc1	?	i	-21.1%	-25.4%
CC(=O)N1CCC(=O)N(CC2CC2)Cc2cc3c(cc21)OCO3	.	.	-26.8%	?
